Structures are written as SMILES. Where “and” joins values, the source holds several entries; their conditions need not be identical. Identical values can stand only once. The campaign covered roughly 350,000 compounds. About 2,100 (0.6%) were called active. Not shown: some 1% with an inconclusive outcome. The sample as a whole holds a higher share of actives than the screen did. A number with no mark means an inactive call.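 The calls were made as follows: active = activity change of -60% or lower, but not beyond a set lower limit; inconclusive = change between -60% and -40%, or beyond the set limit; inactive = change above -40%.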
% is scaled to controls: 0 for no effect and ±100 for the full control effect.

The target in the experiment is Relaxin receptor 1 (Homo sapiens) (UniProt Q9HBX9). Put plainly: qHTS Assay for Antagonists of the Relaxin Receptor RXFP1. The following applies: HEK293-RXFP1, relaxin-stimulated cAMP HTRF, 30 min; at 57.5 µM; stronger effect = lower value.
Sequence of Relaxin receptor 1 (Homo sapiens) (Q9HBX9 whole entry, looked up): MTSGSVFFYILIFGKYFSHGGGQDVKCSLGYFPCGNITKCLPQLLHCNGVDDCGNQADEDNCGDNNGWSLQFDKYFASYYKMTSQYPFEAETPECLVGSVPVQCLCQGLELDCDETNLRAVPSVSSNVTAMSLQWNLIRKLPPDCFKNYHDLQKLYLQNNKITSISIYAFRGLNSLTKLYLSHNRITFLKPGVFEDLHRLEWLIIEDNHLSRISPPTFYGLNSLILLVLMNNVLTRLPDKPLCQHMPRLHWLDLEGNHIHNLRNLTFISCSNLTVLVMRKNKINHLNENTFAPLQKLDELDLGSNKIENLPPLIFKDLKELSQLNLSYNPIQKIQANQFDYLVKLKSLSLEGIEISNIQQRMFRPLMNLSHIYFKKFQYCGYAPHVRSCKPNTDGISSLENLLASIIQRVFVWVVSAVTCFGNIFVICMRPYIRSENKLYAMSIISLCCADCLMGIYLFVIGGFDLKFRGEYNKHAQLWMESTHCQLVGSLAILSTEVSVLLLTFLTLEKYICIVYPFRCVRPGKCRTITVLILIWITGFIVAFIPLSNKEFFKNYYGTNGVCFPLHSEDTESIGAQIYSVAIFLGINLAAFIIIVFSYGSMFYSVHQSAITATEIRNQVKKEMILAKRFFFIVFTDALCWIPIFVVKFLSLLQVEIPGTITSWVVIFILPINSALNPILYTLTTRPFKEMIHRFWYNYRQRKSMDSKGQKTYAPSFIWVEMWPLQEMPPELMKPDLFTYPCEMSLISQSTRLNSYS
For the compound `CCOC(=O)c1c(NC(C)=O)c2c3c(sc2n1Cc1c(C)cc(C)cc1C)CCCC3`, the activity change, negative = inhibition was -73.1% (active).
For `Cc1cc(C)cc(OC(C)C(=O)Nc2nc3c(s2)CCCC3)c1` (stereo not drawn), the activity change, negative = inhibition was -103% (active).
The same measure for `CC1=C(c2ccc(C)cc2)S(=O)(=O)NC1=NCCCN1CCN(c2cc(C)ccc2C)CC1`: -13.1%.
As for `Cc1ccc(-c2nc3ccccn3c2Nc2c(C)cccc2C)o1`, the activity change, negative = inhibition is -10.4%.
`CN(C)C(=O)COC(=O)c1cccc(S(=O)(=O)N2CC3(C)CC2CC(C)(C)C3)c1` (stereo not drawn): the activity change, negative = inhibition is 8.67%.
The same measure for `Cc1cccc(NC(=O)c2nc(S(=O)(=O)Cc3ccccc3)ncc2Cl)c1`: -89.5% (active); for `O=c1cnnc(Nc2ccccc2F)[nH]1`: -93.6% (active); for `COc1ccc(-c2csc(Nc3cccc(C)n3)n2)cc1OC`: -15.8%.
Then `O=C(CSc1nc(=O)[nH]c2c1CCCC2)Nc1cc(C(F)(F)F)ccc1Cl`, with 6.44%; and `Cc1ccc(CN2CCc3nc(N4CCN(C)CC4)ncc3C2)cc1`, with -7.68%; and `Cc1ccc(NC(=O)c2ccco2)cc1`, with -9.99%.
Then `COc1cc(Cl)c(NC(=O)CC(C)S(=O)(=O)c2cc3c(cc2C)NC(=O)CO3)c(OC)c1` (stereo not drawn), with 0.439%; and `CCN(CC)CCCNC(=O)c1ccc2c(=O)n(Cc3ccc4c(c3)OCO4)c(=S)[nH]c2c1`, with -14.7%.
In the case of `O=C(COc1ccc(Cl)cc1)N(Cc1ccco1)Cc1ccco1`, the activity change, negative = inhibition was -34.6%.
Turning to `CCc1nc2ccc(C(=O)N3CCN(c4cccc(Cl)c4)CC3)cc2nc1CC`, the activity change, negative = inhibition is -23.6% and -19.3%.
The same measure for `CCOC(=O)c1ccc(NC(=O)C2CC(=O)N(c3ccc(C(C)C)cc3)C2)cc1` (stereo not drawn): 4.6%.
The same measure for `O=C1C=C(c2ccc(Cl)cc2)C(=O)N1Nc1ccccc1`: -62.4% (active); for `CCN1CCC2(CC1)N=C(c1ccc(F)cc1)C(=S)N2C(=O)c1ccc(C)cc1`: 8.98%; for `CC(=O)Nc1cccc(C(=O)OCC(=O)Nc2nnc(-c3ccccc3)o2)c1`: -4.64%.
The same measure for `COC(=O)Nc1nc2ccc(C(=O)C3CC3)cc2[nH]1`: 14.8%; for `COC(=O)c1c(C)c(C)nc(N)c1C#N`: 9.32%; for `COc1ccc2c(CNCCc3ccccc3C)c(C(=O)O)n(Cc3ccccc3C)c2c1`: -12.7%.
Turning to `Cc1ccc(C)c(N2CCN(C(=O)Cn3nc(C)c4sc5ccccc5c4c3=O)CC2)c1`, the activity change, negative = inhibition is -3.69%.
Then `CN(C(=O)CSc1nnc(NC(=O)Nc2ccccc2)s1)c1ccccc1`, with -2.91%.
For `CCCn1c(NCc2ccc(N(CC)CC)cc2)nc2ccccc21`, the activity change, negative = inhibition was -15%.
`O=C(Nc1ccccc1Cl)/C(Cl)=C(\Cl)S(=O)c1ccccc1` (stereo not drawn): the activity change, negative = inhibition was -106% (active).
The same measure for `Cc1nnc(C(=O)NC(C)(C)c2nc(C(=O)NCc3ccc(F)cc3)c(O)c(=O)n2C)o1`: -18.2%; for `Cc1cccc(-n2ncc(C(=O)N3CCN(c4ccc(Cl)cc4)CC3)c2C2CCN(C(=O)OC(C)(C)C)CC2)c1`: -19.9%; for `CC(C)N=C1CCCC1C(=S)SSC(=S)C1CCCC1=NC(C)C` (stereo not drawn): -72.7% (active).
On to `Cc1cccc(N2CCN(C(=O)c3cnc(N4CCCC4)nc3C)CC2)c1C`, for which the activity change, negative = inhibition is -77.6% (active).
The same measure for `Cc1nn(-c2ccccc2)c(Cl)c1/C=N/NC(=O)c1nn(C)cc1[N+](=O)[O-]`: -8.41%; for `CC1CCN(S(=O)(=O)c2ccc3c(ccn3CCC(=O)NCc3ccc(N(C)C)cc3)c2)CC1`: -7.88%.
In the case of `COc1ccc(OC)c(C(=O)NC2CCCc3c2cnn3-c2cc(C)cc(C)c2)c1` (stereo not drawn), the activity change, negative = inhibition is 2.28%.
Then `Cc1cc(C)c2oc(C(=O)Nc3ccc(S(=O)(=O)N4CCCCCC4)cc3)cc(=O)c2c1`, with -1.32%; and `CCCCNC(=O)c1cc(-c2ccc(Cl)c(Cl)c2)on1`, with -6.36%; and `O=C(NCCN1CCOCC1)c1ccc(/C=C2\Sc3ccccc3N(Cc3ccc(F)cc3)C2=O)cc1`, with -82.1% (active).
As for `O=C(NCCCN1CCN(c2cccc(Cl)c2)CC1)c1nnc(Cc2ccc(F)cc2Cl)o1`, the activity change, negative = inhibition was -19.5%.
The same measure for `COc1cc(C(=O)NCc2ccc3c(c2)cc(C)n3C)cc(OC)c1OC`: 12%; for `CCOc1ccc(N(CC)S(=O)(=O)N2CCCC(C(=O)NCc3ccc(Cl)cc3)C2)cc1` (stereo not drawn): -18.5%; for `CCc1cccc(NC(=O)CN(C)S(=O)(=O)c2ccc3[nH]c4c(c3c2)CCCC4)c1`: -7.15%.
The same measure for `CCN(C(=O)CSc1nnc(C)n2c1cc1occc12)c1ccccc1`: -12.2%; for `CCN1CCC(O)(/C=C/c2ccc(C)cc2)C(C(=O)/C=C/c2ccc(C)cc2)C1` (stereo not drawn): -75.3% (active); for `CCC(Sc1nc2n[nH]c(C)c2c(=N)n1-c1ccccc1Cl)C(=O)N(CC)CC` (stereo not drawn): -33.6%.
The same measure for `CCN(CC)c1ccc(NS(=O)(=O)c2cc(-c3cc(C)no3)ccc2C)c(C)c1`: -32.3%; for `N/C(=N\OC(=O)c1ccc([N+](=O)[O-])cc1)c1ccccn1`: 8.07%; for `COc1ccc(C(=O)NC2CCCc3c2cnn3-c2cccc(C)c2C)c(OC)n1` (stereo not drawn): -116% (active).
As to `O=C(N/N=C\C1CC=CCC1)c1ccc(Br)o1` (stereo not drawn), the activity change, negative = inhibition was 0.253%.
The same measure for `COc1cccc(-c2noc(C3CCCN(C(=O)c4ccc(F)cc4)C3)n2)c1` (stereo not drawn): -66.4% (active).
For the compound `O=C(NNC(=O)C1CCN(c2ncccn2)CC1)c1ccccc1`, the activity change, negative = inhibition is 0.68%.
With `O=C(O)c1c(CNCc2cccc(F)c2)c2ccccc2n1Cc1ccccc1`, the activity change, negative = inhibition is -7.86%.
Then `CCCN(CCC)CCNC(=O)c1ccc2c(c1)NC(=O)C(CS(=O)(=O)Cc1cccc(Br)c1)N2` (stereo not drawn), with -10.4%.
The same measure for `CCOC(=O)c1ccc(NC(=O)c2nc(SCc3ccc(F)cc3)ncc2Cl)cc1`: 3.57%; for `CCc1nc(-c2cc(S(=O)(=O)N3CCN(c4ccc(OC)cc4)CC3)ccc2OC)no1`: 0.921%; for `CCOc1ccc(Nc2ncnc3scc(-c4ccc(OC)cc4)c23)cc1`: -16.5%.
The same measure for `Cc1nn(C)cc1/C=N/NC(=O)c1sc2ccccc2c1Cl`: -67.1% (active).
In the case of `COc1ccc(OC)c(CNC(=O)C2CCCN(c3nc4ccccc4o3)C2)c1` (stereo not drawn), the activity change, negative = inhibition is 24.2%.
For the compound `CCc1ccc(NC(=O)C2CCCN2S(=O)(=O)c2ccc3nc(-c4ccccc4)[nH]c3c2)cc1` (stereo not drawn), the activity change, negative = inhibition was -3.72%.
As to `CC(C)c1ccc(OCC(=O)N(Cc2ccc(N(C)C)cc2)C2CCS(=O)(=O)C2)cc1` (stereo not drawn), the activity change, negative = inhibition was -31.5%.

Source of the values: PubChem BioAssay AID1259400 (National Center for Advancing Translational Sciences (NCATS), 2018).
